# Test results as given in PubChem BioAssay (EPA / NIEHS).
# Records with an inconclusive call do not appear. The source made the active and inactive calls. Rule for the calls, unless noted: active = hit-call score of the fitted dose curve at least 0.9, where 1 is the maximum; inconclusive = response in the unintended direction; inactive = score below 0.9.
# Assays:
# [1] = Tanguay_ZF_120hpf_SOMI_legacy: (Legacy) Oregon State University Tanguay Lab 120 Hour Post-fertilization zebrafish Assay for Somite Malformation (AID 2283647)
# Outline: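 Binary brightfield scoring of somite defects at 120 hpf in 5D wild-type larvae; one dechorionated embryo per well, static exposure from 6 hpf, 28C, sealed and dark. Final DMSO 0.64%; trimethyltin chloride 5uM positive control.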
# [2] = Tanguay_ZF_120hpf_PFIN_legacy: (Legacy) Oregon State University Tanguay Lab 120 Hour Post-fertilization zebrafish Assay for Pectoral Fin Malformation (AID 2283648);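 note: each larva judged yes or no for fin defect by brightfield with dead larvae skipped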
# Outline: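 5D WT zebrafish; pronase dechorionation 4 hpf; 1 embryo/well at 6 hpf; static exposure to 120 hpf, 28C, sealed, foil-covered; final DMSO 0.64% v/v; 5 uM trimethyltin chloride positive control; fin defect scored yes/no.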
# [3] = Tanguay_ZF_120hpf_CFIN_legacy: (Legacy) Oregon State University Tanguay Lab 120 Hour Post-fertilization zebrafish Assay for Caudal Fin Malformation (AID 2283649)
# Outline: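 Dechorionated 5D wild-type zebrafish, static exposure 6–120 hpf, 28C, sealed and dark, 0.64% v/v DMSO final. Binary fin-malformation call at 120 hpf, brightfield; gain of signal vs DMSO baseline.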
# [4] = Tanguay_ZF_120hpf_PIG_legacy: (Legacy) Oregon State University Tanguay Lab 120 Hour Post-fertilization zebrafish Assay for Pigmentation Malformation (AID 2283650)
# Outline: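 Pronase dechorionation at 4 hpf; embryos plated at 6 hpf, one per well; static exposure, sealed and foil-covered, 28C, to 120 hpf; pigmentation read by brightfield, binary; DMSO 0.64% baseline, 5uM trimethyltin chloride positive control.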
# [5] = Tanguay_ZF_120hpf_CIRC_legacy: (Legacy) Oregon State University Tanguay Lab 120 Hour Post-fertilization zebrafish Assay for Circulatory Malformation (AID 2283651)
# Outline: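 Tropical 5D wild-type embryos, dechorionated with pronase at 4 hpf, were placed singly in wells at 6 hpf and exposed statically at 28C to 120 hpf (0.64% DMSO final). Circulatory malformation was scored present/absent by brightfield microscopy.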
# [6] = Tanguay_ZF_120hpf_TRUN_legacy: (Legacy) Oregon State University Tanguay Lab 120 Hour Post-fertilization zebrafish Assay for Truncated Body (AID 2283655)
# Outline: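 Whole-embryo zebrafish screen: dechorionated 5D embryos, static exposure 6–120 hpf, 28C, sealed foil-covered plates, 0.64% DMSO. Binary truncation call; gain of signal versus DMSO baseline.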
# [7] = Tanguay_ZF_120hpf_NC_legacy: (Legacy) Oregon State University Tanguay Lab 120 Hour Post-fertilization zebrafish Assay for Notochord and Tail Malformation (AID 2283656)
# Outline: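 Dechorionated 5D zebrafish, 1/well from 6 hpf; static exposure to 120 hpf, 28C, sealed, dark; final DMSO 0.64% v/v. NC scored binary (present/absent); dead embryos not scored. Fit vs DMSO baseline, gain direction.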
# [8] = Tanguay_ZF_120hpf_SWIM_legacy: (Legacy) Oregon State University Tanguay Lab 120 Hour Post-fertilization zebrafish Assay for Swim Bladder Malformation (AID 2283654);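 note: swim bladder malformation in each larva scored yes or no under brightfield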
# Outline: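 Embryos lacking chorions were exposed individually and statically to test chemical from 6 to 120 hpf at 28C, with 0.64% DMSO as vehicle. At 120 hpf, swim bladder malformation was recorded as present or absent by brightfield microscopy.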
# [9] = read-out: solute carrier (SLC22A6), SLC22A6 (gene 9356); assay: LTEA_HepaRG_SLC22A6: Life Technologies and Expression Analysis (LTEA) Assay for solute carrier (SLC22A6) using HepaRG (AID 2283653; active = hit-call score of the fitted dose curve at least 0.9, where 1 is the maximum; inactive = score below 0.9); details: mRNA level, 48 h; actives raise or lower the signal
# Outline: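 HepaRG, human liver line; 48 h chemical exposure; 8-pt half-log series from 100 uM in 0.5% DMSO, duplicate wells. Readout: TaqMan qRT-PCR of SLC22A6 mRNA, housekeeping-normalised; bidirectional curve fit vs DMSO baseline.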
# [10] = read-out: kallikrein-3 (KLK3), KLK3 (gene 354); assay: LTEA_HepaRG_KLK3: Life Technologies and Expression Analysis (LTEA) Assay for kallikrein-3 (KLK3) using HepaRG (AID 2283652; active = hit-call score of the fitted dose curve at least 0.9, where 1 is the maximum; inactive = score below 0.9); details: mRNA level, 48 h; actives raise or lower the signal
# Outline: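 Differentiated human HepaRG cells in serum-free induction medium exposed 48 h in duplicate, eight-point half-log series from 100 uM in 0.5% DMSO. KLK3 mRNA by qRT-PCR, normalised to ACTB, GAPDH, POLR2A; bidirectional fit versus DMSO.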
structure (smiles),measurement,setting,value
CC1(C)CON(Cc2ccccc2Cl)C1=O,outcome,[1],inactive
same,outcome,[2],inactive
same,outcome,[3],inactive
same,outcome,[4],inactive
same,outcome,[5],inactive
same,outcome,[6],inactive
same,outcome,[7],inactive
COP(=S)(OC)Oc1ccc([N+](=O)[O-])c(C)c1,outcome,[1],inactive
same,outcome,[2],inactive
same,outcome,[3],inactive
same,outcome,[4],inactive
same,outcome,[5],inactive
same,outcome,[6],inactive
same,outcome,[7],inactive
N#CN=C1SCCN1Cc1ccc(Cl)nc1,outcome,[1],inactive
same,outcome,[2],inactive
same,outcome,[3],inactive
same,outcome,[4],inactive
same,outcome,[5],inactive
same,outcome,[8],inactive
same,outcome,[6],inactive
CCOP(=S)(OCC)Oc1nc(Cl)n(C(C)C)n1,outcome,[1],inactive
same,outcome,[2],inactive
same,outcome,[3],inactive
same,outcome,[4],inactive
same,outcome,[5],inactive
same,outcome,[9],inactive
same,AC50,[6],8.3 µM (active)
same,outcome,[7],inactive
CCCC(=NOCC)C1=C(O)CC(CC(C)SCC)CC1=O (stereo not drawn),outcome,[1],inactive
same,outcome,[2],inactive
same,outcome,[3],inactive
same,outcome,[4],inactive
same,outcome,[5],inactive
same,outcome,[6],inactive
same,outcome,[7],inactive
Cc1cc(C)nc(Nc2ccccc2)n1,outcome,[1],inactive
same,outcome,[2],inactive
same,outcome,[3],inactive
same,outcome,[4],inactive
same,outcome,[5],inactive
same,outcome,[6],inactive
same,outcome,[7],inactive
CC(C)(C)C(=O)C(Oc1ccc(Cl)cc1)n1cncn1 (stereo not drawn),outcome,[1],inactive
same,outcome,[2],inactive
same,outcome,[3],inactive
same,outcome,[4],inactive
same,outcome,[5],inactive
same,outcome,[6],inactive
same,outcome,[7],inactive
O=P(O)(O)CCCl,outcome,[1],inactive
same,outcome,[2],inactive
same,outcome,[3],inactive
same,outcome,[4],inactive
same,outcome,[5],inactive
same,outcome,[8],inactive
same,outcome,[6],inactive
same,outcome,[7],inactive
CC(C)NC(=O)N1CC(=O)N(c2cc(Cl)cc(Cl)c2)C1=O,outcome,[1],inactive
same,outcome,[2],inactive
same,outcome,[3],inactive
same,outcome,[4],inactive
same,outcome,[5],inactive
same,outcome,[8],inactive
same,outcome,[7],inactive
Cn1c(-c2ccccc2)cc(-c2ccccc2)[n+]1C,outcome,[1],inactive
same,outcome,[2],inactive
same,outcome,[3],inactive
same,outcome,[4],inactive
same,outcome,[5],inactive
same,outcome,[6],inactive
same,outcome,[7],inactive
COP(=O)(OC)O/C(C)=C/C(=O)N(C)C,outcome,[1],inactive
same,outcome,[2],inactive
same,outcome,[3],inactive
same,outcome,[4],inactive
same,outcome,[5],inactive
same,outcome,[6],inactive
same,outcome,[7],inactive
COC(=O)c1c(C(F)F)nc(C(F)(F)F)c(C2=NCCS2)c1CC(C)C,outcome,[1],inactive
same,outcome,[2],inactive
same,outcome,[3],inactive
same,outcome,[4],inactive
same,outcome,[5],inactive
same,outcome,[6],inactive
same,outcome,[7],inactive
CCCN(CC)CC1COC2(CCC(C(C)(C)C)CC2)O1 (stereo not drawn),outcome,[1],inactive
same,outcome,[2],inactive
same,outcome,[3],inactive
same,outcome,[4],inactive
same,outcome,[5],inactive
same,outcome,[8],inactive
same,outcome,[6],inactive
CC1(C)C(C(=O)OC(C#N)c2cccc(Oc3ccccc3)c2)C1(C)C (stereo not drawn),outcome,[1],inactive
same,outcome,[2],inactive
same,outcome,[3],inactive
same,outcome,[4],inactive
same,outcome,[5],inactive
same,outcome,[6],inactive
same,outcome,[7],inactive
N#Cc1c[nH]cc1-c1cccc2c1OC(F)(F)O2,outcome,[1],inactive
same,outcome,[2],inactive
same,outcome,[3],inactive
same,outcome,[4],inactive
same,outcome,[5],inactive
same,outcome,[8],inactive
same,outcome,[6],inactive
CS(=O)(=O)c1ccc(C(=O)C2C(=O)CCCC2=O)c([N+](=O)[O-])c1,outcome,[1],inactive
same,outcome,[2],inactive
same,outcome,[3],inactive
same,outcome,[4],inactive
same,outcome,[5],inactive
same,outcome,[6],inactive
same,outcome,[7],inactive
CCOP(=O)(OCC)Oc1nc(Cl)c(Cl)cc1Cl,outcome,[1],inactive
same,outcome,[2],inactive
same,outcome,[3],inactive
same,outcome,[4],inactive
same,outcome,[5],inactive
same,outcome,[8],inactive
same,outcome,[6],inactive
same,outcome,[7],inactive
CC(C)Oc1cccc(NC(=O)c2ccccc2C(F)(F)F)c1,outcome,[1],inactive
same,outcome,[2],inactive
same,outcome,[3],inactive
same,outcome,[4],inactive
same,outcome,[5],inactive
same,outcome,[10],inactive
same,outcome,[9],inactive
same,outcome,[6],inactive
CS(=O)(=O)c1cc(C(F)(F)F)ccc1C(=O)c1cnoc1C1CC1,outcome,[1],inactive
same,outcome,[2],inactive
same,outcome,[3],inactive
same,outcome,[4],inactive
same,outcome,[5],inactive
same,outcome,[8],inactive
same,outcome,[6],inactive
O=C1C2CC=CCC2C(=O)N1SC(Cl)(Cl)Cl (stereo not drawn),outcome,[1],inactive
same,outcome,[2],inactive
same,outcome,[3],inactive
same,outcome,[4],inactive
same,outcome,[5],inactive
same,outcome,[6],inactive
CCOc1nc(F)cc2nc(S(=O)(=O)Nc3c(Cl)cccc3Cl)nn12,outcome,[1],inactive
same,outcome,[2],inactive
same,outcome,[3],inactive
same,outcome,[4],inactive
same,outcome,[5],inactive
same,outcome,[8],inactive
same,outcome,[6],inactive
same,outcome,[7],inactive
CCN(CC)C(=O)C(C)Oc1cccc2ccccc12 (stereo not drawn),outcome,[1],inactive
same,outcome,[2],inactive
same,outcome,[3],inactive
same,outcome,[4],inactive
same,outcome,[5],inactive
same,outcome,[6],inactive
same,outcome,[7],inactive
COCC(C)N(C(=O)CCl)c1c(C)csc1C (stereo not drawn),AC50,[1],30.4 µM (active)
same,AC50,[2],35.6 µM (active)
same,AC50,[3],36.2 µM (active)
same,AC50,[4],8.81 µM (active)
same,AC50,[5],24.5 µM (active)
same,AC50,[8],8.24 µM (active)
same,AC50,[6],30.8 µM (active)
same,outcome,[7],inactive
Cc1nc(N(C)C)nc(OC(=O)N(C)C)c1C,outcome,[1],inactive
same,outcome,[2],inactive
same,outcome,[3],inactive
same,outcome,[4],inactive
same,outcome,[5],inactive
same,outcome,[6],inactive
COC(=O)N(C(=O)N1CO[C@@]2(C(=O)OC)Cc3cc(Cl)ccc3C2=N1)c1ccc(OC(F)(F)F)cc1,outcome,[1],inactive
same,outcome,[2],inactive
same,outcome,[3],inactive
same,outcome,[4],inactive
same,outcome,[5],inactive
same,outcome,[7],inactive
CCC(C)n1c(=O)[nH]c(C)c(Br)c1=O (stereo not drawn),outcome,[1],inactive
same,outcome,[2],inactive
same,outcome,[3],inactive
same,outcome,[4],inactive
same,outcome,[5],inactive
same,outcome,[10],inactive
same,outcome,[9],inactive
CCSC(=O)N1CCCCCC1,outcome,[1],inactive
same,outcome,[2],inactive
same,outcome,[3],inactive
same,outcome,[4],inactive
same,outcome,[5],inactive
same,outcome,[6],inactive
Nc1cnn(-c2ccccc2)c(=O)c1Cl,outcome,[1],inactive
same,outcome,[2],inactive
same,outcome,[3],inactive
same,outcome,[4],inactive
same,outcome,[5],inactive
same,outcome,[8],inactive
same,outcome,[6],inactive
N#Cc1c(Cl)cccc1Cl,outcome,[1],inactive
same,outcome,[2],inactive
same,outcome,[3],inactive
same,outcome,[4],inactive
same,outcome,[5],inactive
same,outcome,[6],inactive
same,outcome,[7],inactive
CNC(=O)N(C)c1nnc(C(C)(C)C)s1,outcome,[1],inactive
same,outcome,[2],inactive
same,outcome,[3],inactive
same,outcome,[4],inactive
same,outcome,[5],inactive
same,outcome,[8],inactive
same,outcome,[6],inactive
Cc1c(COC(=O)[C@@H]2[C@H](/C=C(\Cl)C(F)(F)F)C2(C)C)cccc1-c1ccccc1,outcome,[1],inactive
same,outcome,[2],inactive
same,outcome,[3],inactive
same,outcome,[4],inactive
same,outcome,[5],inactive
same,outcome,[8],inactive
same,outcome,[6],inactive
same,outcome,[7],inactive
CC1(C)C(C=C(Cl)Cl)C1C(=O)OC(C#N)c1cccc(Oc2ccccc2)c1 (stereo not drawn),AC50,[1],1.86 µM (active)
same,AC50,[2],0.994 µM (active)
same,outcome,[3],inactive
same,outcome,[4],inactive
same,outcome,[5],inactive
same,outcome,[6],inactive
COc1cc(OC)nc(NC(=O)NS(=O)(=O)c2ncccc2OCC(F)(F)F)n1,outcome,[1],inactive
same,outcome,[2],inactive
same,outcome,[3],inactive
same,outcome,[4],inactive
same,outcome,[5],inactive
same,outcome,[6],inactive
same,outcome,[7],inactive
